An excerpt weighted towards active compounds, which were near 12% of everything screened.
JMJD2A Tudor inh = blocks the human JMJD2A Tudor domain | O75164 | AlphaScreen JMJD2A-Tudor / H3K4me3 peptide binding | Potency, µM (series often up to 114 µM), without a hit: at the top dose activity change, negative = inhibition, actives largely listed as inhibitors | 390,000 tested, 4.4% active | AID 504339; note: % is set by controls: 0 for no effect and ±100 for the full control effect; nearly all actives have a fitted effect of over 50% in size
PLK1 PBD inh = PLK1 (human) polo-box domain binding inhibition. AID 720504. 360,000 tested, 2.8% active. Plk1 PBD binding of FITC phosphopeptide, fluorescence polarization. Potency, µM, inactives show max response, negative = inhibition, most hits filed as inhibitors; note: series mostly up to about 57 µM; % is set by controls: 0 for no effect and ±100 for the full control effect; nearly all actives have a fitted effect of over 65% in size
G9a inh = G9a (human) methyltransferase inhibition; G9a H3K9 monomethylation, AlphaScreen, 2 h; Potency, µM (series often up to 102 µM), without a hit: at the highest dose activity, negative = inhibition, hits mostly inhibitors; 350,000 tested, 8.8% active; AID 504332; note: % is set by controls: 0 for no effect and ±100 for the full control effect; nearly all actives have a fitted effect of over 75% in size
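Signal arises when biotinylated H3K9 peptide, once monomethylated, bridges streptavidin donor and antibody-captured acceptor beads. Enzyme at 20 nM was preincubated 15 min with test compounds; peptide 500 nM and SAM 20 uM then reacted for 2 h.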
BAZ2B block = BAZ2B (human) inhibition. 360,000 tested, 4.4% active. AID 504333. Potency, µM (top dose mostly 114 µM), for inactives: at the top dose activity change, negative = inhibition, hits mostly inhibitors. Q9UIF8. AlphaScreen BAZ2B-H3K14Ac peptide displacement; note: % is set by controls: 0 for no effect and ±100 for the full control effect; nearly all actives have a fitted effect of over 60% in size
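BAZ2B (50 nM) with biotin-H3(5-23)K14Ac peptide (50 nM) in PBS pH 7.4, 0.01% Tween-20, preformed 30 min, then compound 30 min at room temperature; top concentration 110uM. AlphaScreen streptavidin donor/nickel chelate acceptor beads (10 ug/mL final), 20 min dark, signal read.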
Sfp inh = inhibitors of Bacillus subtilis Sfp phosphopantetheinyl transferase. Biochemical Sfp PPTase activity, qHTS. Potency, µM, for the others: largest response in the series, negative = inhibition, usual class: inhibitors. 310,000 tested, 3.5% active;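 note: the enzyme is Sfp with the accession as filed and its product quenches rhodamine fluorescence; 0% = enzyme reaction without inhibitor and -100% = no enzyme wells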
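Step 1, compound plus 15 nM Sfp-PPTase, 15 min, room temperature. Step 2, add rhodamine-CoA (5 uM) and BHQ-2-YbbR (12.5 uM). Step 3, read 525/598 nm fluorescence at 0 and 30 min.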
HP1b binding inh = HP1-beta chromodomain-methylated histone interaction inhibition; 390,000 tested, 0.56% active; AID 540317; P83916; Potency, µM (series often up to 114 µM), for the others: top-dose activity change, negative = inhibition, most hits filed as inhibitors; AlphaScreen HP1-beta / biotin-H3K9me3 peptide binding; note: nearly all actives have a fitted effect of over 70% in size
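HP1-beta protein (50 nM final) preincubated 30 min at room temperature with biotinylated H3(1-18)K9me3 peptide (50 nM) in PBS pH 7.4, 0.01% Tween-20, then compound added for 30 min. AlphaScreen streptavidin donor/nickel chelate acceptor beads (10 ug/mL final), 30 min dark, luminescence read.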
* = called active by the depositor; ? = inconclusive; / = no result given; [ ] = remark or other dose. Calls come from the whole dose curve; as a rule, active = well fitted curve in the direction sought with a large enough effect; inconclusive = small, poorly fitted or top-dose-only effect, or another doubt; inactive = no such curve, though single readings can be large; an effect the other way counts as inactive or inconclusive. Potency is the fitted concentration of half-maximal effect.

SMILES	JMJD2A Tudor inh	PLK1 PBD inh	G9a inh	BAZ2B block	Sfp inh	HP1b binding inh
Cc1ccc2[nH]c(=O)c(CN(C)C(=O)c3cccs3)cc2c1	-18%[11.4 µM]	30µM*	3%	15%	-7%	?
COc1cc(C(=O)NCCNC(=O)c2ccco2)cc(OC)c1OC	?	27µM*	/	/	/	?
O=S(=O)(c1ccc2c(c1)OCCO2)N1CCN(S(=O)(=O)c2ccccc2Cl)CC1	-10%	/	/	/	/	/
Cc1ccc2cc(CN(CCCN3CCOCC3)C(c3nnnn3Cc3ccco3)C(C)C)c(=O)[nH]c2c1C (stereo not given)	-31%	-24%	/	/	/	-33%
Cc1nn(-c2ccccc2)c(C)c1/C=N/N1CCN(Cc2ccccc2)CC1	/	/	17µM*	/	14%	/
COc1cc(C(=O)N/N=C/c2sc(=O)n(-c3ccccc3)c2Cl)cc(OC)c1OC	-18%	13%	-8%[59 µM]	-31%	10%	43%
COc1ccc(CNC(=O)c2ccc3c(=O)n(CCCN4CCCC4=O)c(=S)[nH]c3c2)cc1	-20%	-12%	15%[59 µM]	-17%	11%	9%
COc1ccc(Nc2cc(C(=O)NCc3cccnc3)c3ccccc3n2)c(OC)c1	/	/	45µM*	?	6%	/
CCN(CC(=O)Nc1ccc2c(c1)OCCO2)C(=O)COc1ccc(C(C)=O)cc1	/	1%	/	/	/	/
C/C=C(\C)[C@H](O)C[Si](C)(C)c1ccccc1	/	/	/	/	-7%	/
O=C1C2C3C=CC(CC3)C2C(=O)N1/N=C/c1ccc(O)c(O)c1 (stereo not given)	-23%	-16%	?	?	-29%	?
Cc1nc(Nc2ccccc2)c2nc(-c3ccccc3)n(CCCN3CCCCC3C)c2n1 (stereo not given)	/	/	/	/	13%	/
CC(=O)Nc1ccc(S(=O)(=O)N2CCN(Cc3ccncc3)CC2)cc1	-13%	-9%	?	-5%	7%	30%
Cc1ccc(NC2=NCC(=O)N2Cc2ccc3c(c2)OCO3)cc1	-16%	3%	50µM*	-29%	15%	20%
COc1ccc2c(C)nc(Nc3nc(-c4ccccc4)cc(=O)[nH]3)nc2c1	?	3%	?	79µM*	11%	22%
COc1ccc(C2/C(=C(\O)c3ccc4c(c3)OCCO4)C(=O)C(=O)N2CCCN(C)C)cc1 (stereo not given)	-6%	-3%	?	11%	9%	24%
COC(=O)C1=C(C(=O)OC)[C@@H]2N(C)c3ccc(OC)cc3[C@@]23C[C@@H](C(=O)OC)N(C(=O)c2cccs2)C3=N1	?	-5%	40µM*	50µM*	11%	?
CCCCN(C)c1nc(-c2ccco2)c2c(c1C#N)CC(C)(C)OC2	89µM*	30µM*	45µM*	32%	35µM*	32%
CCOc1ccc(S(=O)(=O)NCC(c2ccco2)S(=O)(=O)c2ccc(F)cc2)cc1 (stereo not given)	-21%	/	-32%[59 µM]	-12%	/	5%
COc1cccc(CN(C)Cc2c(O)ccc3ccccc23)c1	-6%	17µM*	8.9µM*	3%	-3%	5%
Cc1cccc(C)c1NC(=O)COC(=O)/C=C/c1ccc(S(=O)(=O)N2CCOCC2)cc1	-13%	-1%	/	/	/	30%
CN(C)C(=O)COc1ccc2c(-c3ccccc3)cc(=O)oc2c1	-17%	-7%	24%[59 µM]	-7%	11%	26%
COC(=O)c1ccccc1NC(=O)Cn1cnc2ccc(S(=O)(=O)N3CCC(C)CC3)cc2c1=O	-6%[11.4 µM]	-6%	?	8%	89µM*	45%
CCN(C(=O)N1CCOCC1)c1ccccc1	12%[57.1 µM]	-4%	58%	-5%	13%	38%
COc1ccc2c(c1)c1nnc(SCCN3CCOCC3)nc1n2C	-14%	/	/	/	/	16%
SMILES	JMJD2A Tudor inh	PLK1 PBD inh	G9a inh	BAZ2B block	Sfp inh	HP1b binding inh
COc1cc(C=C(C#N)C(=O)c2ccccc2)cc(OC)c1OC	/	3.8µM*	/	/	/	/
Cc1ccc(-c2csc(N3CCC[C@@H]3C(=O)NCCn3c(-c4ccncc4)nc4ccccc43)n2)cc1	?	-20%	45µM*	45µM*	-6%	-19%
Cc1ccc(O)c(N=Cc2ccc(C)s2)c1	-6%	-3%	-50%[59 µM]	-29%	56µM*	42%
Cc1ccnc(NC(=O)Cc2ccc([N+](=O)[O-])cc2)c1	-3%	-17%	/	50µM*	14%	33%
Cc1ccc(N2C(=O)CS(=O)(=O)C23C(=O)N(Cc2ccccc2C)c2ccccc23)cc1Cl (stereo not given)	-25%	/	?	-2%[57.1 µM]	/	3%
Cc1ccc2c(c1)C(=O)C(=O)N2CCCOc1ccccc1	56µM*	-24%	35µM*	50µM*	21%	?
Cc1ccc(N=Cc2nc(-c3ccco3)oc2O)cc1	?	-2%	1%[59 µM]	/	9%	-11%
CCNC(=S)NNC(=O)Nc1ccccc1	32µM*	-6%	3.2µM*	6%	-25%	?
CCOc1ccc(NC(=O)c2cc3c(C)nn(-c4ccccc4)c3s2)cc1	-2%	/	-6%[59 µM]	1%	/	32%
NC(=Nc1ccc(N)cc1)C(N)=Nc1ccc(N)cc1	25µM*	2%	?	5.6µM*	3%	-25%
COc1cc(NC(=O)COC(=O)CCCC2=NS(=O)(=O)c3ccccc3N2)cc(OC)c1	-28%	21µM*	/	-8%	17%	11%
Cc1ccccc1C1=CCN(c2ncc(NC(=O)c3ccc(Cl)cc3)cc2C(=O)O)CC1	79µM*	/	?	50µM*	/	?
O=[N+]([O-])c1cc(C(F)(F)F)ccc1NC1CCN(Cc2ccccc2)CC1	35µM*	-8%	35µM*	25µM*	-5%	50µM*
Cc1ccc(S(=O)(=O)NC2=NCN(C(C)C)CN2)cc1	1%	2%	20%	2%	15%	18%
Cc1ccc(NC(=O)CSCC(=O)NC2=NCCS2)cc1	-10%	0%	?	-19%	/	44%
Nc1cc(S(=O)(=O)N2CCOCC2)ccc1N1CCOCC1	-11%	-7%	/	/	/	31%
O=C(N/N=C/c1ccco1)c1cc(-c2ccc(Cl)s2)[nH]n1	-24%	-12%	4%	-5%	10%	23%
COC(=O)/C=C/c1ccsc1NC(C)=O	-6%	-9%	?	-26%	50µM*	34%
COc1ccc(CNc2ccnc(-c3c(C)noc3C)n2)c(OC)c1	/	/	-3%[0.501 µM]	/	?	/
CC(C)c1ccc(CN2CC(C(=O)O)CC2=O)cc1 (stereo not given)	-9%	-5%	0%[59 µM]	-11%	12%	14%
O=C(Cn1cnc2c(nnn2Cc2ccccc2F)c1=O)NCc1ccco1	-2%	0%	/	-1%	89µM*	19%
